# Bioassay records: PubChem, National Center for Advancing Translational Sciences (NCATS)
# FBPA Giardia inh = qHTS Assay for Inhibitors of Fructose-1,6-bisphosphate Aldolase from Giardia Lamblia; A8B2U2; purified Giardia FBPA; Potency, µM (titrated, usually from 59.6 µM), most hits filed as inhibitors; hit rate 0.71% among 290,000; AID 2451, 2010; also: nearly all actives have a fitted effect of over 55% in size
# Target sequence (A8B2U2 whole entry, looked up): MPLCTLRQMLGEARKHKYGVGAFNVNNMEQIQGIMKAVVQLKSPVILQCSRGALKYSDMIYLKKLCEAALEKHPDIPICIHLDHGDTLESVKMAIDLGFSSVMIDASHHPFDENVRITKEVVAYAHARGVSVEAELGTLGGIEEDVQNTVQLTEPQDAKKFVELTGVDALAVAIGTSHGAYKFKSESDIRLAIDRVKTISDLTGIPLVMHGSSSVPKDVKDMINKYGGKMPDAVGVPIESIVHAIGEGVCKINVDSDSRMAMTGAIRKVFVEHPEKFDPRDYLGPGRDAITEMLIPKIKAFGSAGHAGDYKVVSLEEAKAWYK
#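 40 nM FBPA preincubated 10 min at RT with compound (up to 57.5 uM final), then substrate plus GAPDH/TPI/NAD/arsenate coupling and diaphorase/resazurin added. Fluorescence read after 20 min at RT, 525/598 nm.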
# MARV entry inh = qHTS for inhibitors of binding or entry into cells for Marburg Virus; Potency, µM (series often up to 37.8 µM), usual class: inhibitors; hit rate 1.8% among 300,000; AID 540276, 2011; Marburg virus pseudotyped entry inhibition, cell reporter; calls by dose curve; tested in HEK293 cells
# FMDV antiviral = High Throughput Screening for Foot and Mouth Disease Virus Antivirals. FMDV antiviral cell-based qHTS. Potency, µM (highest dose often 57.9 µM), usual class: inhibitors. hit rate 1.2% among 410,000; calls by dose curve; tested in HEK293T cells; also: read-out not given here; nearly all actives have a fitted effect of over 45% in size
# HCV inh = qHTS Assay for Inhibitors of Hepatitis C Virus (HCV). Huh7.5.1 HCVcc-Cre infection, luciferase reporter, 44 h. Potency, µM (doses to about 41.8 µM), usual class: inhibitors. hit rate 3.4% among 340,000
#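 Infectious HCVcc-Cre (~0.5 moi) was added to cells just after compound, with cells seeded 4 h earlier at 1,000 per well. Luciferase activity after 44 h culture reported infection; substrate was incubated 15 min at room temperature before reading.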
# HCMV antiviral = qHTS Assay for inhibitors of the human cytomegalovirus (HCMV); HFF cells, HCMV-luciferase reporter, 72 h; hits give low values; activity change, negative = inhibition, % at 57.5 µM; hit rate 4.5% among 410,000; in the data active = activity change below about -60%; inconclusive = no clear call, values can overlap the other calls; inactive = above about -39%
#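 After 16 h attachment at 37C, HFF cells received test compound and HCMV-luciferase (1 PFU/cell); reporter luminescence read 72 h later, data normalized against buffer-only and known inhibitor Salinomycin.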
# LASV entry inh = qHTS for Inhibitors of binding or entry into cells for Lassa Virus | Lassa virus pseudotype entry inhibition, cell reporter | Potency, µM (doses to about 37.9 µM), hits mostly inhibitors | hit rate 1.2% among 300,000 | AID 540256, 2011; calls by dose curve; tested in HEK293 cells; also: nearly all actives have a fitted effect of over 50% in size
# Hits are given with their value; n = inactive; u = inconclusive; x = not tested or not shown; [ ] = remark or other dose. Compounds with a hit are over-represented: about 8.3% of the library has one in this group of screens. Unless noted, calls follow the shape of the dose curve; as a rule, active = well fitted curve in the direction sought with a large enough effect; inconclusive = small, poorly fitted or top-dose-only effect, or another doubt; inactive = no such curve, though single readings can be large; an effect the other way counts as inactive or inconclusive.
SMILES,FBPA Giardia inh,MARV entry inh,FMDV antiviral,HCV inh,HCMV antiviral,LASV entry inh
Fc1ccc(C2CCNCC2COc2ccc3c(c2)OCO3)cc1 (centres undefined),n,u,n,14.1µM,n,u
CSc1nnc(NC(=O)c2nc(S(=O)(=O)Cc3cccc(C)c3)ncc2Cl)s1,x,u,5.6µM,13µM,-103,u
O=C(Nc1ccccc1)Nc1ccccc1Br,n,n,n,n,n,u
N#Cc1ccc(NC(=O)Nc2ccc(Cl)cc2)cc1,n,u,u,u,-101,u
CCN(CC)S(=O)(=O)c1ccc(C(=O)NCc2ccc(C)cc2)cc1,n,n,n,n,n,18µM
COc1ccc(NC(=O)C(Cl)=C(Cl)Cl)cn1,n,u,n,10µM,n,u
CC(C)NC(=O)NC(=O)COC(=O)c1ccccc1O,n,n,n,n,n,n
CC(C)Cn1c(-c2ccc(S(=O)(=O)N3CCCC3)cc2)csc1=Nc1ccccc1,x,n,n,x,n,u
CC(=O)c1ccc(NC(=O)CSc2nc(=O)n(Cc3ccccn3)c3c2CCC3)cc1,x,x,n,x,n,n
CCOc1ccc(CNC(=O)COc2cc(=O)n(C)c3ccccc23)cc1,x,u,n,x,n,n
C/C(=N\Nc1nc(C)cc(-c2ccccc2)n1)c1ccccc1,n,u,n,15.8µM,u,u
COC(=O)c1cc(Nc2cc(C)c3ccc(O)cc3n2)cc(C(=O)OC)c1,n,n,n,n,u,u
Cc1ccc(SCC(Cc2ccccc2)N2CCN(C)CCC2=O)cc1 (centres undefined),n,x,x,x,x,x
COc1ccc(C(C(=O)NC2CCCC2)N(C(=O)c2ccco2)c2ccc3c(c2)OCO3)cc1OC (centres undefined),n,n,n,n,-75,n
C/C(=C\C(=O)c1ccc(C)cc1)Nc1cccc(O)c1,n,n,n,13µM,n,n
CCc1nc(Nc2cccc(O)c2)c2oc3ccccc3c2n1,n,x,22µM,u,x,x
CCOC(=O)c1c(C2CC2)csc1NC(C)=O,n,n,n,u,-65,n
CC1CC(C)CN(c2ncc3c(n2)CC(c2ccccc2)CC3=O)C1 (centres undefined),n,n,n,n,n,2.8µM
Nc1nc2ncc(=O)[nH]c2c(=O)[nH]1,n,x,n,x,x,x
CC(C)NC(=O)NC(=O)COC(=O)c1ccccc1Oc1ccccc1,n,11µM,n,n,n,u
Cc1c(C(=O)OCCOc2ccccc2)[nH]c2c1C(=O)CC(c1ccccc1)C2 (centres undefined),x,u,n,x,n,n
COc1cc(/C=C(\C#N)c2nc3ccccc3[nH]2)ccc1OCc1cccc(C(F)(F)F)c1,x,u,n,x,-87,u
Cc1cc2c(c(=O)n1Cc1ccccc1)[C@H]1O[C@](c3ccsc3)(Cc3cc(C#N)ccc31)O2,x,n,x,x,x,x
CCN1CCN(C2=C(NS(=O)(=O)c3ccccc3)C(=O)c3ccccc3C2=O)CC1,x,x,u,11µM,-62,x
CCCCCCN1C=C/C(=C\C=C(C#N)C#N)c2ccccc21,n,n,u,u,n,n
SMILES,FBPA Giardia inh,MARV entry inh,FMDV antiviral,HCV inh,HCMV antiviral,LASV entry inh
COc1ccccc1[C@H]1/C(=C(\O)c2ccc(C)cc2)C(=O)C(=O)N1CCN1CCOCC1,x,n,x,x,x,x
Cc1ccc(CN2CCc3nnc(C(C)NC(=O)c4cc(F)ccc4F)n3CC2)o1 (centres undefined),x,x,n,x,x,x
CC1CCN(c2ccc(-c3nc(C(C)C)no3)cc2[N+](=O)[O-])CC1,x,n,n,x,n,n
O=C(c1ccc(C(F)(F)F)cc1)N(Cc1cc2ccc(F)cc2nc1N1CCOCC1)C1CC1,x,x,n,x,x,x
CCc1cc(=O)oc2c3c(cc(OCC(=O)NCCCCCC(=O)O)c12)OC(C)(C)CC3,n,x,n,n,n,x
Cc1noc(C)c1CC(=O)NCC1Cc2cc(-c3cccc(OC(F)(F)F)c3)ccc2O1 (centres undefined),x,x,n,x,x,x
COc1ccc(NC(=O)CC2C(=O)N(c3ccc(F)cc3)C(=O)N2Cc2ccco2)cc1 (centres undefined),x,x,n,x,n,n
CCCCOc1ccc(C(=O)NCCc2csc(-c3ccc(OC)cc3)n2)cc1,x,x,u,x,-61,u
O=C(CC(c1ccccc1)c1ccccc1O)N1CCCCC1 (centres undefined),n,x,n,n,-82,x
CC1(C)C(=O)C(c2ccccc2)=C2CN3C(=O)N(CCc4ccccc4)C(=O)C3(Cc3ccc(C(F)(F)F)cc3)C=C21 (centres undefined),n,x,x,x,x,x
N#Cc1cccc(NC(=O)N2CC3(CCN(C(=O)c4ccco4)CC3)C2)c1,n,x,n,x,x,x
COC(=O)[C@@H]1[C@@H](c2ccccc2)NC(=O)N(CCc2cc(OC)c(OC)c(OC)c2)[C@@H]1C,x,n,x,x,x,x
COc1cc2[nH]c(=O)n(Cc3ccc(C(=O)N4CCN(c5cccc(C)c5C)CC4)cc3)c(=O)c2cc1OC,x,n,n,x,-108,n
CC(=O)O[C@@H]1[C@@H](O)CN[C@@H]1Cc1ccccc1,n,x,x,x,x,x
COCCCNc1nc(SCc2ccccc2)nc2sc3c(c12)CCC3,n,n,n,u,u,n
COc1cccc(Nc2sc(C(=O)c3ccc(Cl)cc3)c(N)c2C(=O)NCCc2ccc(OC)c(OC)c2)c1,x,x,n,x,n,n
COC(=O)c1cc(CSc2nnc(-c3ccccc3)c(-c3ccccc3)n2)oc1C,n,u,n,25µM,n,u
Cc1cc(C)c(O)c(CN(C)Cc2cc(Cl)cc(Cl)c2O)c1,x,3.2µM,n,u,n,u
Cc1ccc(CN2CCCn3nc(C(=O)NCc4cc(C)ccc4C)cc3C2=O)cc1,x,x,n,x,n,u
Cc1nc2sccn2c1CN1CCC2(CC1)CC2C(=O)Nc1ccc2c(c1)OCO2 (centres undefined),x,x,n,x,x,x
Cc1ccc(NS(=O)(=O)c2cc(Br)cc3c2N(C(=O)C2CC2)CC3)cc1C,x,x,n,x,-75.2,u
FC(F)(F)c1ccccc1CN1CCN(C2CCCCCC2)CC1,n,8.2µM,n,n,u,u
N#C/C(=C\C=C\c1ccccc1[N+](=O)[O-])c1nc(-c2ccc3c(c2)OCO3)cs1,n,n,x,11.2µM,n,n
C/C(CC1(O)C(=O)N(C)c2ccccc21)=N\O (centres undefined),n,n,n,n,u,n
CCCN1CCC(NCc2cn(C)nc2-c2ccc(Oc3ccccc3)cc2)CC1,n,n,n,11µM,u,x
